# Most compounds without a hit are left out; they make up all but 8% or so of the library.
# HT1080-NT tox = qHTS for induction of synthetic lethality in tumor cells producing 2HG: qHTS for the HT-1080-NT fibrosarcoma cell line; HT-1080-NT fibrosarcoma viability, CellTiter-Glo ATP luminescence, 48 h; Potency, µM (titrated, usually from 46.1 µM), actives largely listed as cytotoxic; 360,000 tested, 1.6% active;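 further: NT is the 2HG producing partner of a matched IDH1 knockdown line; nearly all actives have a fitted effect of over 55% in size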
#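 Toxicity toward the 2HG-producing NT line was scored as %Activity, normalised to DMSO and no-cell wells, from CellTiter-Glo luminescence after 48 hours' treatment.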
# SW480 rerep = A quantitative high throughput screen for small molecules that induce DNA re-replication in SW480 colon adenocarcinoma cells; SW480 DNA re-replication, Hoechst DNA content imaging, 48 h; Potency, µM (highest dose often 46.1 µM), hits mostly activators; 340,000 tested, 1.8% active; further: nearly all actives have a fitted effect of over 55% in size
#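 Treated cells incubate 48 hr (37 C, 5% CO2), are stained 40 min with Hoechst, and nuclear fluorescence is enumerated; a rise in nuclei with high DNA signal marks re-replication.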
# KB-V1 cytotox = qHTS assay for MDR1-selective chemotherapeutics: Primary screen using the drug-selected MDR subline cells KB-V1 | KB-V1 MDR cells viability, CellTiter-Glo, 72 h | Potency, µM (series often up to 46.1 µM), hits mostly cytotoxic | 400,000 tested, 3.4% active | AID 1347076, 2019; further: nearly all actives have a fitted effect of over 60% in size
#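 Cells of the MDR subline KB-V1 are plated, dosed with compound at multiple concentrations, and incubated 72 h at 37 degrees C; CellTiter-Glo is then added and luminescence read after 10 min.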
# HT1080 IDH1KD tx = qHTS for induction of synthetic lethality in tumor cells producing 2HG: qHTS for the HT-1080-IDH1KD cell line; HT-1080 IDH1 knockdown viability, ATP luminescence, 48 h; Potency, µM (highest dose often 46.1 µM), most hits filed as cytotoxic; AID 686971, 2013; 360,000 tested, 2% active
#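 % activity derives from luminescence (CellTiter-Glo), normalised to DMSO and no-cell wells. HT-1080-IDH1KD cells, 750/well, had 48 h compound exposure at 37 °C.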
# MCF10A rerep = A quantitative high throughput screen for small molecules that induce DNA re-replication in MCF 10a normal breast cells. Potency, µM (series often up to 46.1 µM), usual class: activators. 350,000 tested, 2.9% active. MCF 10A DNA re-replication, Hoechst nuclear intensity, 48 h; further: nearly all actives have a fitted effect of over 50% in size
# KB-3-1 tox = qHTS assay for MDR1-selective chemotherapeutics: Primary screen using the parental adenocarcinoma cell KB-3-1 | 400,000 tested, 1.4% active | Potency, µM (doses to about 46.1 µM), hits mostly cytotoxic | KB-3-1 viability, CellTiter-Glo ATP luminescence, 72 h | AID 1347075, 2019; further: nearly all actives have a fitted effect of over 60% in size
#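 KB-3-1 cells, DMEM (no phenol red) + 10% FBS; compound by pin transfer, 72 h, 37 °C. Readout: CellTiter-Glo luminescence after 10 min. Data normalized, curve-fitted.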
# Numbers stand for hits; n = inactive; u = inconclusive; x = not tested or not shown; [ ] = another dose, or the depositor's remark. The call rests on the fitted dose curve; in most records, active means well fitted curve in the direction sought with a large enough effect; inconclusive means small, poorly fitted or top-dose-only effect, or another doubt; inactive means no such curve, though single readings can be large; an effect the other way counts as inactive or inconclusive.
SMILES,HT1080-NT tox,SW480 rerep,KB-V1 cytotox,HT1080 IDH1KD tx,MCF10A rerep,KB-3-1 tox
COc1ccc(Br)cc1C(=O)N/N=C/c1cccnc1,n,n,n,n,n,n
CCC(c1nnnn1Cc1ccccc1)N1CCN(c2ccccc2)CC1 (stereo unspecified),n,n,23µM,n,n,n
CCOC(=O)c1cnc(SCCc2ccccc2)nc1N,n,n,23µM,n,n,n
Cc1cccc(OCC(=O)O/N=C(\N)Cc2cccs2)c1,n,n,n,n,n,n
CCc1ccccc1NC(=O)CN1CCN(CC(=O)Nc2ccc(-c3ccccc3)cc2)CC1,n,n,u,n,u,n
O=C(NCc1cccc(C(F)(F)F)c1)C1C(=O)Nc2ccccc2C(=O)N1Cc1ccccc1 (stereo unspecified),n,x,u,n,x,u
C[C@H]1CN([C@@H](C)CO)C(=O)c2cc(C#Cc3cccnc3)cnc2O[C@H]1CN(C)Cc1ccc(F)cc1,n,x,n,n,x,n
Cc1ccc2nc(C)c(C(=O)NN=C3CCN(C)CC3)n2c1,5.2µM,21µM,n,5.2µM,u,n
O=C(C1CCCCC1)N1C[C@H](n2cc(-c3ccc(F)cc3)nn2)[C@@H](O)C[C@@H]1c1ccccc1,n,x,n,n,x,n
NC(N)=NN=C1CCCCCCCCCCC1,n,n,n,n,n,n
O=C(CN(Cc1ccccc1)C(=O)c1cc2c(s1)CCC2)NCc1cccs1,n,n,2.91µM,n,n,u
CCOC(=O)C(C(C)=O)C(c1ccc(OC)cc1)C(C(C)=O)C(=O)OCC (stereo unspecified),n,n,n,n,n,n
CC(=O)N1c2ccc(S(=O)(=O)N3CCCCC3)cc2CC1C(=O)Nc1cccc(C)c1 (stereo unspecified),n,n,n,n,n,n
CCN(CC(=O)Nc1cc(Cl)ccc1C)C(=O)C1CC(=O)N(Cc2ccccc2)C1 (stereo unspecified),n,0.16µM,n,n,u,n
O=C(NCCN1CCC(n2c(=O)[nH]c3ccccc32)CC1)c1ccc(Cl)c(Cl)c1,20.6µM,x,20.6µM,u,x,u
CC(NNC(=S)N1CCN(c2ccccn2)CC1)c1nccc2ccccc12 (stereo unspecified),n,u,0.46µM,u,u,u
CC1CC(Nc2ccccc2N)=CC(=O)O1 (stereo unspecified),n,n,n,n,n,n
NS(=O)(=O)c1ccc(NC=C2C(=O)OC3(CCCCC3)OC2=O)cc1,n,n,n,n,u,n
Cc1c(/C=C/C(=O)c2ccccc2)cnn1C,n,n[9.22 µM],n,n,n,n
Cc1cccc(N2CCN(C(=O)c3cc4c(=O)n(C)c5ccccc5c4n3C)CC2)c1C,n,n,n,n,n,n
CCN(CC)c1ccc(C(=O)N/N=C/c2ccc(OC)cc2OC)cc1,u,n,n,n,u,n
N#Cc1cccc(-c2csc(C(O)(c3ccccc3)C(F)(F)F)n2)c1 (stereo unspecified),u,x,u,16.4µM,x,u
O=C(Nc1cccc([N+](=O)[O-])c1)Nc1ccc2c(c1)CCC2,n,n,23.1µM,u,n,u
CN(CC(O)CON=C1c2ccccc2-c2ccccc21)S(=O)(=O)c1ccc(Br)cc1 (stereo unspecified),u,u,18.4µM,u,16.4µM,u
O=C(CN1CCN(Cc2ccccc2Cl)CC1)N=Nc1c(O)[nH]c2ccccc12,n,n,14.6µM,n,n,n
SMILES,HT1080-NT tox,SW480 rerep,KB-V1 cytotox,HT1080 IDH1KD tx,MCF10A rerep,KB-3-1 tox
CCOC(=O)c1cnc2c(OC)cccc2c1Nc1cccc(O)c1,x,x,13µM,x,x,u
O=C(CNC(=O)c1ccccc1)N/N=C/c1ccc([N+](=O)[O-])o1,n,u,n,u,n,n
Cc1ccc2c(c1)C1CN(C)CCC1N2C(=O)c1cccc(S(=O)(=O)N(C)C)c1 (stereo unspecified),n,n,u,n,n,n
O=C(CN1C(=O)c2ccccc2S1(=O)=O)Nc1ccccc1C(=O)NCc1ccco1,n,n,n,n,n,n
COC(=O)c1ccc(NS(=O)(=O)c2ccc3[nH]c4c(c3c2)CCCCC4)cc1,x,x,23µM,x,x,u
COc1ccc(C(=O)N2CCN(c3cccc(Cl)c3)CC2)cc1,n,n,21µM,n,n,n
COc1ccc([C@H]2C[C@@H](n3cc(-c4ccc(F)cc4)nn3)[C@H](O)CN2CC2CCCCC2)cc1,n,x,20.6µM,n,x,u
Cc1c(C(=O)N2CCCC2(C)C(=O)NCC(C)C)oc2ccccc12 (stereo unspecified),n,x,n,u,x,n
COC(=O)[C@]12CCCCC=C1N(Cc1cccc3ccccc13)C(=O)[C@H](CC(=O)NCc1cccs1)C2,u,x,16µM,u,x,u
Cc1ccc(NC(=S)NCc2cccs2)c(C)c1,n,n,n,n,n,n
COc1cc(OC)c(NC(=O)c2ccc3c(Cl)c4c(nc3c2)CCCC4)cc1Cl,x,x,u,x,x,n
O=C(Nc1ccc(Oc2ccc(S(=O)(=O)N3CCOCC3)cn2)cc1)c1ccco1,n,n,18.4µM,n,n,n
COc1cc(C(=O)Nc2ccccc2NC(=O)c2cc(OC)c(OC)c(OC)c2)cc(OC)c1OC,n,n,n,n,n,n
CCc1nc2sc(C(C)=O)c(N)c2c2c1CCCC2,n,15µM,u,n,2.9µM,n
COc1ccc(N=C2NC(=O)/C(=C\c3ccco3)S2)cc1,n,n,n,n,u,n
O=C(NCC1CCOCC1)c1ccc2nc(Cc3cccc(Cl)c3)oc2c1,n,n,n,n,n,n
Cc1cc(C)n(Cc2ccc(C(=O)N/N=C/c3ccc(-c4ccc([N+](=O)[O-])cc4)o3)o2)n1,u,n,n,u,u,n
COc1ccc(-c2c(C)nc(N)nc2-c2ccc(OCc3ccc(C)cc3)cc2O)cc1OC,n,n,2.31µM,n,u,n
COc1ccc(C(=O)NNC(=O)C(=O)NC(C)c2ccccc2)cc1OC (stereo unspecified),n,n,u,n,u,n
CC1CC(C)CN(CCCNC(=O)c2ccc3c(c2)N(Cc2ccccc2)C(=O)c2ccccc2S3=O)C1 (stereo unspecified),n,u,n,n,12µM,n
CCOc1ccc(C2=Nn3c(nnc3-c3ccccc3OC)SC2)cc1,0.206µM,0.259µM,u,0.0103µM,u,0.0116µM
Cc1nc(N2CCC(C)CC2)c2c(C)c(C(=O)Nc3ccccc3C(F)(F)F)sc2n1,n,n,n,n,9.2µM,n
COc1ccccc1CN1CCCCC1C(=O)O (stereo unspecified),n,u,n,n,n,n

# Screening data (PubChem)
